# Screens (PubChem BioAssay)
# FLuc modulator = firefly luciferase modulation, counter-screen for miR-21 project. P08659. purified FLuc, Km substrates, luminescence inhibition. Potency, µM (top dose mostly 57.5 µM), for the others: at the highest dose activity change, negative = inhibition, actives largely listed as inhibitors. 360,000 compounds, 6.9% hits. AID 588342;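 note: plate controls were vehicle for no effect and reference inhibitor for full effect; nearly all actives have a fitted effect of over 55% in size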
# Target sequence (P08659 whole entry, looked up): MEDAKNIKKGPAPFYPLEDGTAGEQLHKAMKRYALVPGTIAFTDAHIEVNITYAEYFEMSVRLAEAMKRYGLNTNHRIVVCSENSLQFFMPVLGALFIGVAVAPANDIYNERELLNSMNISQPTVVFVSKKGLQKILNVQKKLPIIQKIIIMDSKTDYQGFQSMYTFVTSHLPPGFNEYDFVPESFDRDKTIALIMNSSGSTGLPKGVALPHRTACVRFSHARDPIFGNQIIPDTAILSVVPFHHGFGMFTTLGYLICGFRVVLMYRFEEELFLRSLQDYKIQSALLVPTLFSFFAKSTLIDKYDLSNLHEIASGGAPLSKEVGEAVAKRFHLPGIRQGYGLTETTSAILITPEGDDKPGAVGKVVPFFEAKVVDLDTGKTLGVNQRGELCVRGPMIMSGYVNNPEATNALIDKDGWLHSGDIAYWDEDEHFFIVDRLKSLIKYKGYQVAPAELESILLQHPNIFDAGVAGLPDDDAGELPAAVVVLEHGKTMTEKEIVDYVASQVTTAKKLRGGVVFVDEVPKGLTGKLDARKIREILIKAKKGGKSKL
#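 Purified P. pyralis luciferase (10nM final) with 10uM D-luciferin and 10uM ATP (Km levels) in 50mM Tris acetate pH 7.5, 10mM Mg acetate, 0.01% Tween-20, 0.05% BSA; qHTS 6-point titration, ~60 µM downward; luminescence read.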
# Rab9 promoter act = activates the Rab9 promoter | Huh7 Rab9 promoter-luciferase reporter, luminescence, 24 h | Potency, µM (doses to about 9.22 µM), inactives show at the top dose activation, negative = inhibition, hits mostly activators | 320,000 compounds, 2.8% hits | AID 485297; note: % of control where 0% means no effect; nearly all actives have a fitted effect of over 60% in size
#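 Rab9 promoter-driven luciferase in stably transfected Huh7 cells; 1500 cells/well rested 2 h, exposed to compound in DMSO for 24 h at 37 °C, 5% CO2. Luminescence read 10 min after adding luciferase reagent at ambient temperature.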
# NPC1 promoter act = activates the NPC1 promoter; Huh7 NPC1 promoter luciferase reporter, 24 h; Potency, µM (doses to about 9.22 µM), for the others: at the top dose activation, hits mostly activators; 320,000 compounds, 2.4% hits; AID 485313; note: % of control where 0% means no effect; nearly all actives have a fitted effect of over 60% in size
#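 NPC1 promoter–luciferase Huh7 cells; 24 h compound; luminescence.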
# SMN2 splice enh = increases expression of the SMN2 splice variant; HEK293 SMN2-luciferase splicing reporter, luminescence, 30-36 h; Potency, µM (doses to about 46.1 µM), inactives show at the top dose activity change, positive = activation, most hits filed as activators; 210,000 compounds, 2.8% hits; AID 1458; note: % of control where 0% means no effect; nearly all actives have a fitted effect of over 55% in size
#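 HEK293 cells carry an SMN2 minigene-luciferase reporter in which exon 7 inclusion puts luciferase in frame. Cells were seeded at 2000 cells/well, attached for 10-12 hours, then exposed to compounds for 30-36 hours at 37C before ONE-Glo luminescence.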
# ELG1 genotoxic = genotoxicity induction in ELG1-luciferase HEK293T cells; Potency, µM (highest dose often 46 µM), inactives show at the top dose activity change, positive = activation, most hits filed as activators; AID 504466; HEK293T ELG1-luciferase reporter, luminescence, 16 h; 330,000 compounds, 1.3% hits; note: % of control where 0% means no effect; nearly all actives have a fitted effect of over 60% in size
#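 Luminescence read-out: rising ELG1-luciferase signal, reflecting elevated ELG1 protein under genetic stress, flags genotoxic compounds. Cells were treated for 16 hr at 37 °C before ONE-Glo detection.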
# Luc counter = counter-screen: inhibitors of Kinase-Glo firefly luciferase; Q27757; Kinase-Glo luciferase, ATP luminescence, 8 min; Potency, µM (series often up to 38.3 µM), without a hit: at the top dose activity change, negative = inhibition, usual class: inhibitors; 200,000 compounds, 0.28% hits; AID 1379; note: % is set by controls: 0 for no effect and ±100 for the full control effect; nearly all actives have a fitted effect of over 60% in size
#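 Compounds were added to a substrate mix at pH 7.2 (50 mM imidazole, 10 uM ATP, within the enzyme's linear range), followed by Kinase-Glo detection reagent; luminescence was measured after 8 minutes at ambient temperature.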
# * = called active by the depositor; ? = inconclusive; . = no result given; [ ] = dose if it differs, or a comment. This is a sample that favours compounds with a hit; in the whole collection about 7.5% have one here. Calls come from the whole dose curve; as a rule, active = well fitted curve in the direction sought with a large enough effect; inconclusive = small, poorly fitted or top-dose-only effect, or another doubt; inactive = no such curve, though single readings can be large; an effect the other way counts as inactive or inconclusive. Potency is the fitted concentration of half-maximal effect.
SMILES,FLuc modulator,Rab9 promoter act,NPC1 promoter act,SMN2 splice enh,ELG1 genotoxic,Luc counter
COc1cc(OC)cc(C(=O)NN2CCOCC2)c1,-0.7%,0.6%,3.0%,.,24.8%,.
Cc1ccc(N2CC(C(=O)OCc3nc(N)nc(Nc4ccccc4C)n3)CC2=O)cc1 (centres undefined),2.1%,-2.5%,-0.9%,.,2.3%,.
CCOC(=O)c1ccc(Oc2coc3cc(O)ccc3c2=O)cc1,-10.8%,8.1%,1.5%,.,1.5%,.
COc1ccc(CCNC(=S)N2CCC(C(=O)c3ccc(F)cc3)CC2)cc1OC,-5.1%,-24.0%,-18.1%,-65.4%,-8.3%,-4.8%
CNc1ccc(/C=C2\CSc3ccccc3C2=O)cc1[N+](=O)[O-],0.757µM*,14.0%,10.3%,-50.7%,?,-20.8%
CC1CCC/C(=C\Nc2ccc(C(=O)O)c(O)c2)C1=O (centres undefined),10.7µM*,3.55µM*,3.55µM*,.,?,.
Cc1cc(=O)[nH]c(N/N=C/c2sccc2C)n1,?,27.7%,6.9%,?,11.2%,11.2µM*
COC(=O)c1ccc(C(NC(=O)OCc2ccccc2)/C(=C/[C@@H](C)C(=O)N[C@@H](CO)Cc2ccccc2)c2cccnc2)cc1 (some centres undefined),.,.,.,-2.6%,.,1.9%
O=C(CN1C(=O)/C(=C/c2ccccc2)SC1=S)NC1CCS(=O)(=O)C1 (centres undefined),-17.6%,0.0%,-8.2%,.,-0.5%,.
CC(CCc1ccccc1)NC(=O)COC(=O)C12CC3CC(CC(Br)(C3)C1)C2 (centres undefined),8.3%,3.8%,-0.7%,12.8%,1.2%,2.8%
Cc1ccc(N)c2c1OCCC2=O,1.5%,-6.9%,-1.0%,-3.9%,1.6%,1.4%
Cc1cc(C)c2nc3nc(C)c(C)cc3c(N)c2c1,16.9µM*,-29.4%,-16.6%,-78.6%,13.4%,3.3%
O=C1NC(=O)/C(=C\c2ccccc2OCc2ccccc2)S1,26.9µM*,1.1%,-3.8%,-14.0%,-1.0%,5.0%
CC(C)(C)C(=O)OCC(=O)C1CCC2C3CCC4=CC(=O)CCC4(C)C3CCC12C (centres undefined),.,.,.,.,.,2.4%[39.9 µM]
c1cn2c(NC3CCCC3)c(-c3ccc(N4CCOCC4)cc3)nc2cn1,2.13µM*,?,?,12.7%,?,-3.9%
Cc1nc2ccccn2c1C(=O)Nc1ccc(Cl)cc1,23.9µM*,?,?,87.5%,?,1.2%
O=C(Nc1nnc(/C=C/c2ccccc2)s1)c1ccco1,12µM*,22.1%,18.3%,.,4.5%,.
Cc1ccc2cc3c(nc2c1)N(Cc1ccco1)CC3,19µM*,1.3%,6.3%,-16.9%,?,-0.5%
NNc1nc2ccc(F)cc2s1,19µM*,22.1%,15.1%,21.4%,?,-2.9%
Cc1cc(C)nc(NC(=O)/C=C/c2ccc(Cl)cc2Cl)c1,7.57µM*,3.55µM*,?,10.3%,?,-4.8%
CC(C)(C)c1ccc(C(=O)Nc2nnc3n2CCS3)cc1,6.01µM*,.,.,.,.,.
Cc1ccc(C(=O)Nc2cccnc2Cl)cc1Cl,16.9µM*,?,?,.,18.3µM*,.
O=C(NCCOc1ccccc1)c1cc2ccccc2o1,5.36µM*,.,.,10µM*,.,-3.7%
CCOC(=O)CCNC(=O)c1ccc2nc(C3CCCCC3)oc2c1,-4.3%,17.1%,-1.5%,.,2.4%,.
CC(=O)NC(=S)Nc1sc2c(c1C(N)=O)CCC(C)C2 (centres undefined),9.53µM*,1.58µM*,2.82µM*,.,?,-0.6%
Clc1cc2nc(-c3cccnc3Cl)[nH]c2cc1Cl,3.01µM*,?,0.891µM*,.,4.61µM*,.
COc1cccc(C(=O)NCC(c2ccc(N(C)C)cc2)N2CCc3ccccc32)c1OC (centres undefined),3.0%,.,.,.,.,.
